This is part of a sample that, as a whole, favours compounds with a hit. Of some 83,000 tested, about 20% had one in any assay.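 Cell lines were cultured in 96-well plates, exposed to a single compound concentration, and assessed for percent growth 48 hours later.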 A number with no mark means an inactive call. Activity calls are given as the source filed them. The calls were made as follows: active = growth percent below 10; inactive = the rest.

Assay in all cases: NCI-60 one-dose screen, 48 h (100 = growth as untreated, 0 = no growth, -100 = all killed)
Conditions in all cases: 10 µM

Experiment [1] relates to HCT-15 colon.
The subject of experiment [2] is HT29 colon.
Experiment [3] concerns SNB-75 CNS.
Experiment [4] concerns SNB-19 CNS.
The test system of experiment [5] is U251 CNS.
Experiment [6] has as its system PC-3 prostate.
In experiment [7] the test system is SK-MEL-5 melanoma.
Experiment [8] concerns UACC-62 melanoma.
Experiment [9] relates to LOX IMVI melanoma.
Experiment [10] relates to SK-MEL-28 melanoma.
The test system of experiment [11] is SK-MEL-2 melanoma.
Experiment [12] relates to EKVX NSCLC.
The subject of experiment [13] is SN12C renal.
Experiment [14] relates to UO-31 renal.
Experiment [15] concerns TK-10 renal.
The test system of experiment [16] is ACHN renal.
For experiment [17], the system named is CAKI-1 renal.
Experiment [18] concerns A498 renal.
For experiment [19], the system named is CCRF-CEM leukemia.

Take `O=C(Cn1cc(CSc2nnc3oc4ccccc4n23)nn1)Nc1cccc(Cl)c1`: the growth is 62.4% in experiment [1]; 82.3% in experiment [2]; 51% in [3]; 74.5% in [4]; 70.6% in [5]; 50.4% in experiment [6]. Besides, the growth in experiment [7] was 58.3%; in experiment [8] it was 49.6%; in [9], 58.3%; in experiment [10], 81.5%; in experiment [11], 55.6%; in experiment [12], 57.6%. In addition, the growth in experiment [13] is 76.5%; in experiment [14], 55.3%; in experiment [15], 79.3%; in experiment [16], 66.7%; in [17], 59.8%; in [18] it was 106%. Also, the growth in experiment [19] is 50.6%.
On to `Cc1ccc(NC(=O)NCn2c(=O)[nH]c3ccccc3c2=O)cc1`, for which the growth is 92.1% in experiment [1]; 109% in [2]; 29% in [3]; 52.6% in [4]; 61.5% in [5]; 84.1% in experiment [6]. Also, the growth is 85.1% in experiment [7]; 60.9% in [8]; 83.7% in [9]; 94.5% in experiment [10]; 93.1% in experiment [11]; 87.6% in [12]. For the same compound, the growth is 68.6% in [13]; 44.5% in [14]; 72.5% in experiment [15]; 35% in experiment [16]; 61.4% in experiment [17]; 90.4% in experiment [18]. Further, the growth in experiment [19] was 97.5%.
Regarding `C=C[C@H]1[C@H](O[C@@H]2OC(CO)[C@@H](O)[C@H](O)C2OC(=O)c2c(O)cc(O)cc2-c2cccc(O)c2)OC=C2C(=O)OCC[C@H]21` (some centres not stated), the growth was 93.7% in experiment [1]; 108% in experiment [2]; 93.2% in [3]; 97.2% in [4]; 104% in experiment [5]; 103% in [6]. In addition, the growth in [7] was 100%; in [8], 98%; in [9], 99.3%; in experiment [10], 102%; in [11] it was 106%; in [12] it was 93.8%. Moreover, the growth in [13] is 102%; in experiment [14], 89.3%; in experiment [15], 102%; in experiment [16] it was 105%; in [17], 93.9%; in experiment [18], 106%. The growth in experiment [19] was 106%.
`CC[C@@]1(O)C(=O)OCc2c1cc1n(c2=O)Cc2c-1nc1cc(F)c(C)c3c1c2[C@@H](N)CC3`: the growth in experiment [1] is 5.44% (active); in experiment [2] it was -11.1% (active); in experiment [3] it was -26.1% (active); in experiment [4], 1.87% (active); in experiment [5], -42.1% (active); in [6], 22.5%. Also, the growth in experiment [7] is -78.4% (active); in experiment [8], -78.1% (active); in experiment [9] it was -74.2% (active); in [10], -15.7% (active); in experiment [11] it was -29.2% (active); in experiment [12], 15.4%. Further, the growth is 1.83% (active) in [13]; -82.4% (active) in experiment [14]; 6.02% (active) in [15]; -57.8% (active) in [16]; -22.9% (active) in [17]; -89.6% (active) in [18]. Also, in experiment [19], the growth was 13.4%.
As to `C=C(C)[C@@H]1CC[C@]2(COP(=O)(OCC)OCC)CC[C@]3(C)[C@H](CC[C@@H]4[C@@](C)(CCCN)[C@H](C(=C)C)CC[C@]43C)[C@@H]12`, the growth is 9.75% (active) in experiment [1]; 5.73% (active) in experiment [2]; 34.4% in [3]; 40.4% in experiment [4]; 21% in [5]; 13.1% in [6]. Also, the growth is -47.6% (active) in [7]; 35.3% in experiment [8]; 1.01% (active) in [9]; 31.7% in experiment [10]; 27.2% in experiment [11]; 21.6% in [12]. The growth in [13] was 14.7%; in experiment [14] it was 16.7%; in [15] it was 57.4%; in experiment [16] it was 22.3%; in [17] it was 19.5%; in [18] it was 61.1%. Also, in experiment [19], the growth is 2.27% (active).
Consider `COc1cccc(-c2nn(-c3ccccc3)cc2-c2ccnc(NCCCNC(=O)Nc3ccc(F)cc3)c2)c1`, for which the growth in experiment [1] is -16.3% (active); in experiment [2] it was -7.83% (active); in experiment [3], 0.286% (active); in [4], 6% (active); in [5], 8.94% (active); in [6], 3.99% (active). Also, the growth is -71% (active) in experiment [7]; 11.4% in experiment [8]; 3.45% (active) in [9]; -3.54% (active) in experiment [10]; -40.6% (active) in experiment [11]; 20.7% in experiment [12]. The growth in experiment [13] is 23.6%; in [14], 17.7%; in experiment [15] it was 49.8%; in experiment [16], 20.6%; in experiment [17] it was 19.2%; in experiment [18], 58%. For the same compound, the growth in [19] was -26.7% (active).
In the case of `C[C@H]1[C@H](C)CC[C@]2(COC(=O)CCC(=O)NCC#CCN3CCNCC3)CC[C@]3(C)C(=CC[C@@H]4[C@@]5(C)CCCNC(C)(C)[C@@H]5CC[C@]43C)[C@H]12`, the growth in experiment [1] is 16.1%; in [2], -21% (active); in [3], 82.2%; in [4] it was 60%; in experiment [5] it was 14.7%; in experiment [6], 17.8%. Also, the growth is 9.74% (active) in experiment [7]; 46.7% in experiment [8]; 1.63% (active) in experiment [9]; -26.5% (active) in experiment [10]; 96.3% in [11]; 73.4% in experiment [12]. In addition, the growth is 64.9% in experiment [13]; 42.9% in [14]; 70.9% in [15]; 59.4% in experiment [16]; 49.1% in experiment [17]; 111% in [18]. Also, in experiment [19], the growth is 12.5%.
For the compound `O=C(NCCCCC(c1ccc(F)cc1)c1ccc(F)cc1)NCCCc1cccnc1`, the growth in experiment [1] was 14%; in [2] it was 14.4%; in experiment [3], 53%; in [4], 24.5%; in experiment [5], 26.4%; in experiment [6], 11.5%. In addition, the growth was -90.5% (active) in [7]; 41.6% in experiment [8]; 42.5% in experiment [9]; 20.8% in experiment [10]; -1.41% (active) in experiment [11]; 27.4% in [12]. In addition, the growth in experiment [13] is 23.9%; in experiment [14] it was 26.2%; in experiment [15] it was 46.2%; in experiment [16], 37.5%; in experiment [17] it was 29.8%; in [18], 84.2%. Further, the growth in experiment [19] is -25.4% (active).

For the origin of these results see PubChem BioAssay (NCI).
